In the library only some 5.6% were active in any assay of this set; here they are far more common.
ALR inh: blocks human ALR sulfhydryl oxidase activity; P55789; purified ALR, DTT oxidation, H2O2 HRP-luminol luminescence; inhibition, % (no concentration beside the values); actives 3.8% (n = 290,000); AID 485317;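 active = mean replicate inhibition above about 79%, with every replicate also reaching it, limit read from the data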
Target sequence (P55789 whole entry, looked up): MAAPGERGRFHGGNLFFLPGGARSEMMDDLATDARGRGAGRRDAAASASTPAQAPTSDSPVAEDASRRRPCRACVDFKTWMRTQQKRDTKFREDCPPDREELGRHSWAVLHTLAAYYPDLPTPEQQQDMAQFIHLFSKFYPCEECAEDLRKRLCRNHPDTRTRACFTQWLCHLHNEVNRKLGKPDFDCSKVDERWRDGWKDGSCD
PfGluPho inh: PfG6PD (Plasmodium falciparum) enzyme inhibition; PfGluPho enzyme, NADPH resazurin-diaphorase fluorescence; inhibition, % at 20 µM; actives 0.78% (n = 350,000); AID 504690;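 active = inhibition reaching at least a set limit at 20 µM in the primary screen, cut at about 59% in these data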
PfM18AAP inh: PfM18AAP enzyme inhibition. AID 1822. recombinant PfM18AAP, H-Glu-NHMec fluorogenic cleavage. inhibition, % at 7.35 µM. actives 1.2% (n = 290,000);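 active = inhibition above the campaign mean inhibition over all tested compounds plus 3 SD, cut at about 28% in these data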
PHOSPHO1 block: blocks human PHOSPHO1 phosphatase activity; inhibition, % at 13.3 µM; actives 1.1% (n = 290,000); Q8TCT1; AID 1565; recombinant PHOSPHO1, absorbance phosphatase assay; in the data active = inhibition above about 60%
Target sequence (Q8TCT1 whole entry, looked up): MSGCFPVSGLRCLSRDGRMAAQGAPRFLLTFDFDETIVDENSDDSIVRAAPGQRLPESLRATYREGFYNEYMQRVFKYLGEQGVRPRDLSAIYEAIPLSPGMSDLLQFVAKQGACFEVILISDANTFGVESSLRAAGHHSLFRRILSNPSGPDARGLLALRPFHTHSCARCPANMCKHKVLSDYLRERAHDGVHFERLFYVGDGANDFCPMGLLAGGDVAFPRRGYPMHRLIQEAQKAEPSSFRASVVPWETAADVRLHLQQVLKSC
Cardio protect: protects H9c2 cardiomyocytes from peroxide injury | H2O2 injury protection, ATPLite, 2 h | protection from H2O2 cell death, % at 20 µM | actives 0.63% (n = 360,000);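 active = compounds giving at least 50% protection of heart cells from peroxide-induced death in the single-dose screen, raw or plate-pattern-corrected value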
Hits are given with their value; - = inactive; . = not tested or not shown.

SMILES	ALR inh	PfGluPho inh	PfM18AAP inh	PHOSPHO1 block	Cardio protect
COc1cc(-c2cc[n+](C)cc2)ccc1O	99	-	.	.	-
CCn1c2ccccc2c2cc(NC(=O)COC(=O)c3cc(S(N)(=O)=O)c(Cl)cc3Cl)ccc21	-	-	-	-	-
Cc1ccc2cc3c(NC(=O)c4cccnc4)nn(C)c3nc2c1	-	-	-	-	59
CCn1c(-c2ccco2)n[nH]c1=S	-	-	-	-	-
CC1O[C@@H](OCC2O[C@@H](Oc3cc(O)c4c(c3)OC(c3ccc(O)cc3)CC4=O)[C@H](O)[C@@H](O)[C@@H]2O)[C@H](O)[C@H](O)[C@H]1O (some centres not stated)	.	-	.	.	-
COc1ccc(-c2csc(NC(=O)CCn3cnc4ccccc4c3=O)n2)cc1OC	-	-	-	-	57.5
O=C1CCc2cc(NS(=O)(=O)c3ccc(Cl)cc3)cc3c2N1CC3	-	-	.	.	-
C[n+]1c(/C=C/c2ccc(O)cc2)ccc2ccccc21	98.9	-	-	-	-
Nc1ccc(NC(=O)c2cccc(C(=O)Nc3ccc(N)cc3Cl)c2)c(Cl)c1	99	-	-	-	-
C[C@@H]1CN([C@H](C)CO)C(=O)CCCn2nncc2CO[C@H]1CN(C)C(=O)c1ccncc1	.	-	.	.	-
Cn1c(-c2ccc(C(C)(C)C)cc2)n[nH]c1=S	-	-	-	69.2	-
NS(=O)(=O)c1ccc(NC(=O)C2C3C=CC(C3)C2C(=O)O)cc1 (configuration not stated)	-	-	-	60	-
Cc1ccc(Nc2nc(N)nc(CCl)n2)cc1	-	-	-	-	-
c1ccc(Nc2ccccn2)cc1	-	-	-	-	-
Nc1cccc(C(=O)NCCNC(=O)c2cccc(N)c2)c1	-	-	-	-	-
CC(C)c1ccc(C2c3[nH]c4ccccc4c3C[C@H]3C(=O)N(c4ccccc4C(=O)N4CCC[C@@H]4C(=O)O)C(=O)N23)cc1 (some centres not stated)	98	-	-	-	-
CCOc1ccc(NC(=O)CC2S/C(=N/N=C3CCCCCC3)NC2=O)cc1 (configuration not stated)	-	-	-	-	-
Cc1ccc(-n2c(-c3cnccn3)n[nH]c2=S)cc1	88	-	-	-	-
COc1ccc(CCC(C)Nc2cccc(C)c2)cc1 (configuration not stated)	99	-	-	-	-
O=c1c(-c2ccc(O)cc2)coc2cc(O)cc(O)c12	-	-	.	-	-
C[C@H](CO)N1C[C@H](C)[C@@H](CN(C)Cc2ccc3c(c2)OCO3)Oc2cc(Br)ccc2S1(=O)=O	.	-	.	.	-
COc1cccc2c1O/C(=N\O)C(C(=O)Nc1cccc(Br)c1)C2 (configuration not stated)	-	-	-	-	-
COc1ccc(CNc2ccc(N3CCOCC3)cc2)cc1	98.9	-	-	-	-
Cn1cnnc1SCC(=O)N1CCC(Cc2ccccc2)CC1	-	-	-	63	-
O=Cc1cn(-c2ccccc2)nc1-c1ccc(F)cc1	-	-	-	.	-
SMILES	ALR inh	PfGluPho inh	PfM18AAP inh	PHOSPHO1 block	Cardio protect
Oc1ccc(-c2cnc3ccccc3n2)cc1	98	-	.	.	-
O=C(NCc1cccnc1)c1ccc2sc([C@@H]3O[C@H](CO)[C@H](O)[C@H](O)[C@H]3O)nc2c1	.	.	.	.	-
COc1ccccc1NC(=O)CSc1nc(O)c(Cc2ccccc2)c(=O)[nH]1	88	-	-	-	-
C=CCn1c(C(C)NC(=O)c2cccc(C)c2)n[nH]c1=S (configuration not stated)	93	-	-	-	-
N/C(=N/O)c1ccccc1N1CCC(Cc2ccccc2)CC1	92	-	-	-	-
N#CC1=C(N)n2c(s/c(=C\c3cccs3)c2=O)=C(C#N)C1c1cccs1 (configuration not stated)	99.4	-	-	-	-
O=C(NCCCn1cccn1)c1cc(COc2ccccc2)on1	.	-	.	.	-
CC(C)(C)c1ccc(C(=O)NC(=S)Nn2cnnc2)cc1	-	-	55.3	-	-
COc1cc2c(CCNC(C)=O)c[nH]c2cc1O	80	-	.	.	-
O=C1C2C3C=CC(O3)C2C(=O)N1N=Cc1cccc2ccccc12 (configuration not stated)	.	-	.	.	-
CCc1ccc(C(=O)CCC(=O)Nc2ccc(OC)c(S(=O)(=O)N3CCCCC3)c2)cc1	-	-	.	.	-
O=C1CC2C(CCC23OCCO3)c2ccc3ccccc3c21 (configuration not stated)	.	-	.	.	-
Cc1cc(NC(=O)c2cnn3c(C(F)F)cc(-c4ccccc4)nc23)no1	-	-	-	-	-
Cc1nc2[nH]c(=S)[nH]c2cc1Br	-	-	-	101	-
O=C(Nc1ccccn1)c1ccc(C(=O)c2ccccc2)cc1	-	-	.	.	-
COc1ccc(CCn2c(Br)nc3c2c(=O)[nH]c(=O)n3C)cc1	-	-	-	-	63.9
CC(C)[C@]1(c2ccccc2)ON(c2ccccc2C(F)(F)F)C1=O	-	.	.	.	.
COc1cc(CCNC2=CC(=O)c3ncccc3C2=O)ccc1O	.	-	.	.	-
CC1CC2=C(C(=O)O1)C(c1ccc(Cl)cc1)Nc1ccccc1N2 (configuration not stated)	99	-	-	-	-
Nc1c(-c2ccccc2)sc2ccc3ccccc3[n+]12	-	-	-	-	-
Cn1ccc(C(=O)Nc2cccnc2Cl)n1	.	-	-	.	-
O=C(NCc1cc(C(F)(F)F)cc(C(F)(F)F)c1)C1CC(c2ccccc2C(F)(F)F)=NO1 (configuration not stated)	.	-	.	.	.
Cc1cn(CC(=O)c2ccccc2)c2ccccc12	-	-	-	-	-
C=CCN1C=C2C(=O)C(C)(OC(=O)CCC(=O)OC)C(=O)C=C2C=C1C1CC1 (configuration not stated)	-	-	.	-	-
COc1cc(/C=N/N=C2/C(=O)Nc3ccccc32)cc(OC)c1O	95.4	-	-	-	-
SMILES	ALR inh	PfGluPho inh	PfM18AAP inh	PHOSPHO1 block	Cardio protect
CCOC(=O)N1CCN(C(=O)CSc2nc(=O)n3ccccc3n2)CC1	.	-	.	.	-
CCOCc1c(C(=O)NC2=Nc3ccccc3NC(CC)=C2C(=O)OCC)oc2ccccc12	-	-	-	-	67.6
Cc1ccccc1CSCC(=O)N1CCN(c2ccccc2)CC1	99	-	-	-	-
O=C(NCc1cccc(F)c1F)C1CCC(=O)N(C2CCCCCC2)C1 (configuration not stated)	-	-	-	-	-
O=C(Cn1cccn1)N1CCCC(Nc2ccc(F)c(F)c2)C1 (configuration not stated)	89	-	-	-	-
O=C(Nn1c(COc2ccccc2)nc2ccccc2c1=O)C(Cl)(Cl)Cl	97	-	-	-	-
COc1ccc(S(=O)(=O)N2CCOCC2)cc1NC(=O)c1ccccc1C	-	-	-	-	-
CCCCN1C(=N)N([C@@H](CCC)CN2CCC[C@H]2CN2C(N)=NC[C@H]2C(C)C)C[C@H]1[C@H](C)CC	.	-	.	.	-
CCN1C(=O)/C(=C/c2nc3ccccc3c(=O)n2-c2ccccc2)c2ccccc21	.	-	-	-	50.9
O=C(OCn1ncc(Br)c(Br)c1=O)c1ccccc1Cl	-	-	-	-	-
COc1ccc(OCC(O)CNCCOc2ccccc2OC)c(C(C)(C)C)c1 (configuration not stated)	-	-	-	-	-

Compound activity: PubChem BioAssay, several laboratories
